Our source for the Potency values is PubChem BioAssay (NCATS).

The structures appear in SMILES notation. Records with an inconclusive call do not appear. Where a call stands in place of a potency, no number is given. Activity calls are given as the source filed them. Calls follow the shape of the dose curve; as a rule, active = well fitted inhibition curve with a large enough effect; inconclusive = small, poorly fitted or top-dose-only effect; inactive = flat fitted curve, though single readings scatter.

The target in the test is Calcium and integrin-binding protein 1 (Homo sapiens) (UniProt Q99828). As to the kind of experiment: Primary qHTS for Identification of Calcium Integrin Binding Protein 1 (CIB1) Competitor (AID 1508620).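 Also: GST tagged CIB1 binding a fluorescein labelled alphaIIb integrin peptide tracer; top concentration of the series differs between compounds.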 The note with it: CIB1-GST / FITC-alphaIIb peptide fluorescence polarization; series mostly up to 114 µM. The method in brief: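 Fluorescence polarization competition: CIB1-GST (1 uM final) preincubated with compound 15 min at room temperature, then FITC-labeled alphaIIb peptide (100 nM final) added for another 15 min. Polarization read at Ex 480/Em 540.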
Calcium and integrin-binding protein 1 (Homo sapiens), sequence (Q99828 whole entry, looked up): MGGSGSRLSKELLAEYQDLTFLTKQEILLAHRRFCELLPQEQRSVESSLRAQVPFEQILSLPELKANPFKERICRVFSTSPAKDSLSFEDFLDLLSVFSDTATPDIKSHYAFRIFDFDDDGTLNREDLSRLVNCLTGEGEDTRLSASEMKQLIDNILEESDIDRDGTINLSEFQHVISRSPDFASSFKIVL
`N#Cc1nc(Nc2cccc(Cl)c2)c2ncn(C3CCCC3)c2n1`: the Potency entry was “inactive”.
For `COc1ccc(C2Nc3ccccc3C(=O)N2Cc2ccncc2)cc1COc1ccc(NC(C)=O)cc1` (stereo unspecified), the Potency result is “inactive”.
The same measure for `Cc1ccc(OCCn2c(CCNC(=O)CCN3CCCCC3)nc3ccccc32)cc1`: “inactive”; for `CCOc1ccc(C(=O)Nc2ccc(-c3nc4ccccc4o3)cc2)cc1[N+](=O)[O-]`: “inactive”; for `Cc1ccnc(NC(=S)N2CC3CN(c4ncc(C(F)(F)F)cc4Cl)CC3C2)c1` (stereo unspecified): “inactive”.
For `Cc1ccnc(NC(=S)NC2CCCN(c3cccc(C(F)(F)F)c3)C2)c1` (stereo unspecified) the value was “inactive”; for `C#CCOc1cccc(-c2nnc3n2N=C(c2ccc(OC)c(OCC(C)=O)c2)CS3)c1`, “inactive”; for `COc1cc(F)cc(F)c1[S+](=O)([O-])N1CCN([S+](=O)([O-])c2ccc3c(c2)OCCO3)CC1`, “inactive”.
The same measure for `Nc1ccc(NC(=O)Nc2nnc(-c3ccncc3)s2)cc1C(F)(F)F`: “inactive”; for `O=C(NCCCc1ccccc1)C1CCN(c2nc(-c3ccc(Br)cc3)cs2)CC1`: “inactive”; for `COc1ccc(C2Nc3ccccc3C(=O)N2Cc2ccccc2)cc1COc1cccc(C(F)(F)F)c1` (stereo unspecified): “inactive”.
On to `CS(=O)(=O)N1CCN(c2nc(-c3ccc(Br)cc3)cs2)CC1`, for which the Potency entry was “inactive”.
For `O=C(Nc1cncc(Cc2ccccc2)c1)c1ccc(-c2cccc([N+](=O)[O-])c2)o1` the value was “inactive”; for `Cc1cc2c(s1)c1c(n2C)C(=O)N(Cc2ccccc2F)C1`, “inactive”; for `O=C(Nc1nnc(-c2ccco2)o1)c1ccncc1`, “inactive”.
Take `O=C1CCc2cc(S(=O)(=O)Nc3ccc(Cl)c(Cl)c3)ccc2N1`: the Potency result is “inactive”.
